Assay results reported in PubChem BioAssay AID1159580 (chemical genetic matrix, 2015).
Several values for one entry are separate records, joined by “and”; a condition that tells them apart may be missing. Equal entries are not always repeated. The campaign covered roughly 5,500 compounds. About 2,000 (36%) were called active. Not shown: some 18% with an inconclusive outcome. Cut-off read from the data, not from the text of the source: active = normalized growth mostly below about 0.91 (no sharp cut-off); inconclusive = no clear call, values can overlap the other calls; inactive = mostly above about 0.92. The list shows a part of the results.

Assay: chemical genetic growth profiling, strain panel (AID 1159580);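 note: tested at 20 µM; growth read once vehicle control cultures reached saturation at 30 °C; 1 = growth at the plate median or of vehicle wells; lower values mean less growth of the strain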
Settings: S. cerevisiae deletion strains, growth OD

Measured: normalized growth

CC(=O)OCC(=O)[C@@]1(O)[C@H](C)CC2C3CCC4=CC(=O)C=C[C@]4(C)[C@@]3(F)[C@@H](O)C[C@@]21C (some centres undefined)
inactive: locus YAL013W, strain DEP1, active compounds read low 1.01 | locus YAL021C, strain ccr4, active compounds read low 0.959 | locus YAL026C, strain drs2, active compounds read low 1 | locus YAL030W, strain snc1, active compounds read low 0.969 | locus YBL061C, strain skt5, active compounds read low 0.985 | locus YBR009C, strain hhf1, active compounds read low 0.983 | locus YBR021W, strain FUR4, active compounds read low 0.995 | locus YBR023C, strain chs3, active compounds read low 0.978 | locus YBR171W, strain sec66, active compounds read low 0.957 | locus YBR229C, strain ROT2, active compounds read low 1.01 | locus YBR231C, strain swc5, active compounds read low 0.962 | locus YBR279W, strain paf1, active compounds read low 0.991 | locus YCL011C, strain gbp2, active compounds read low 0.988 | locus YCL016C, strain dcc1, active compounds read low 1.01 | locus YCL029C, strain bik1, active compounds read low 1 | locus YCL061C, strain MRC1, active compounds read low 0.98 | locus YCL069W, strain vba3, active compounds read low 0.987 | locus YCR088W, strain abp1, active compounds read low 0.984 | locus YDL005C, strain med2, active compounds read low 0.964 | locus YDL035C, strain GPR1, active compounds read low 1.03 | locus YDL040C, strain nat1, active compounds read low 0.961 | locus YDL074C, strain BRE1, active compounds read low 1.01 | locus YDL101C, strain DUN1, active compounds read low 0.999 | locus YDL134C, strain PPH21, active compounds read low 1.02 | locus YDL185W, strain tfp1, active compounds read low 1.01 | locus YDL192W, strain arf1, active compounds read low 0.998 | locus YDR001C, strain nth1, active compounds read low 0.951 | locus YDR069C, strain doa4, active compounds read low 0.948 | locus YDR101C, strain arx1, active compounds read low 1.02 | locus YDR137W, strain rgp1, active compounds read low 0.997 | locus YDR150W, strain NUM1, active compounds read low 1.01 | locus YDR159W, strain sac3, active compounds read low 0.962 | locus YDR162C, strain NBP2, active compounds read low 1.02 | locus YDR195W, strain ref2 0.933 | locus YDR297W, strain sur2, active compounds read low 0.988 | locus YDR318W, strain mcm21, active compounds read low 0.999 | locus YDR334W, strain swr1, active compounds read low 0.948 | locus YDR335W, strain msn5, active compounds read low 0.966 | locus YDR388W, active compounds read low 0.997 | locus YDR392W, strain spt3, active compounds read low 1.07 | locus YDR502C, strain sam2, active compounds read low 0.998 | locus YEL003W, strain gim4, active compounds read low 0.981 | locus YEL037C, strain rad23, active compounds read low 0.98 | locus YEL061C, strain CIN8 (second series), active compounds read low 0.975 | locus YEL061C, strain CIN8, active compounds read low 1.01 | locus YER015W, strain faa2, active compounds read low 0.985 | locus YER016W, strain bim1, active compounds read low 1.04 | locus YER110C, active compounds read low 0.995 | locus YER111C, strain swi4, active compounds read low 0.986 | locus YER155C, strain BEM2 (second series), active compounds read low 0.967 | locus YER155C, strain BEM2, active compounds read low 0.999 | locus YER167W, strain BCK2, active compounds read low 1.01 | locus YFR010W, strain ubp6, active compounds read low 0.958 | locus YGL078C, strain dbp3, active compounds read low 0.997 | locus YGL086W, strain mad1, active compounds read low 1 | locus YGL167C, strain pmr1, active compounds read low 0.954 | locus YGL173C, strain kem1, active compounds read low 0.961 | locus YGL227W, strain vid30, active compounds read low 0.974 | locus YGL240W, strain doc1, active compounds read low 0.949 | locus YGL248W, strain PDE1, active compounds read low 1 | locus YGL253W, strain hxk2, active compounds read low 0.984 | locus YGR078C, strain PAC10, active compounds read low 1.01 | locus YGR135W, strain pre9, active compounds read low 0.993 | locus YGR252W, strain gcn5, active compounds read low 0.955 | locus YHR013C, strain ard1, active compounds read low 0.998 | locus YHR027C, strain rpn1, active compounds read low 0.982 | locus YHR030C, strain SLT2, active compounds read low 1.01 | locus YHR079C, strain IRE1 (second series), active compounds read low 0.996 | locus YHR079C, strain IRE1, active compounds read low 1.01 | locus YHR094C, strain hxt1, active compounds read low 0.995 | locus YHR129C, strain ARP1, active compounds read low 1.01 | locus YHR142W, strain chs7, active compounds read low 0.961 | locus YHR200W, strain rpn10, active compounds read low 0.995 | locus YIL066C, strain RNR3, active compounds read low 1.02 | locus YIL073C, strain SPO22, active compounds read low 0.99 | locus YIL125W, strain kgd1, active compounds read low 0.997 | locus YIR030C, strain dcg1, active compounds read low 1 | locus YJL092W, strain hpr5, active compounds read low 0.977 | locus YJL095W, strain BCK1 (second series), active compounds read low 0.968 | locus YJL095W, strain BCK1, active compounds read low 1.02 and 1.01 | locus YJL115W, strain asf1, active compounds read low 0.951 | locus YJL129C, strain trk1, active compounds read low 0.956 | locus YJL134W, strain LCB3, active compounds read low 1.01 | locus YJL154C, strain vps35, active compounds read low 0.964 | locus YJL164C, strain tpk1, active compounds read low 1 | locus YJL166W, strain qcr8, active compounds read low 0.915 | locus YJL168C, strain set2, active compounds read low 1.01 | locus YJL187C, strain SWE1 (second series), active compounds read low 1.01 | locus YJR043C, strain POL32, active compounds read low 1 | locus YJR066W, strain TOR1, active compounds read low 0.988 | locus YKL009W, strain mrt4, active compounds read low 1 | locus YKL068W, active compounds read low 0.998 | locus YKL085W, strain MDH1 (second series), active compounds read low 1.03 | locus YKL085W, strain MDH1, active compounds read low 1.03 | locus YKL160W, strain elf1, active compounds read low 0.971 | locus YKL190W, strain CNB1, active compounds read low 1.01 | locus YKR001C, strain vps1, active compounds read low 0.988 | locus YKR026C, strain gcn3, active compounds read low 0.964 | locus YKR091W, strain srl3, active compounds read low 0.97 | locus YLL001W, strain dnm1, active compounds read low 0.926 | locus YLL026W, active compounds read low 0.991 | locus YLL041C, strain sdh2, active compounds read low 0.955 | locus YLR027C, strain aat2, active compounds read low 0.979 | locus YLR039C, strain RIC1, active compounds read low 1.02 | locus YLR058C, strain SHM2, active compounds read low 1.01 | locus YLR102C, strain apc9, active compounds read low 0.993 | locus YLR113W, strain HOG1, active compounds read low 1.02 | locus YLR221C, strain rsa3, active compounds read low 1.02 | locus YLR258W, strain gsy2, active compounds read low 0.992 | locus YLR262C, strain YPT6 (second series), active compounds read low 0.92 | locus YLR262C, strain YPT6, active compounds read low 1.02 | locus YLR268W, strain sec22, active compounds read low 1.01 | locus YLR320W, strain mms22, active compounds read low 1.02 | locus YLR330W, strain CHS5, active compounds read low 1.01 | locus YLR342W, strain FKS1 (second series), active compounds read low 1.04 | locus YLR342W, strain FKS1, active compounds read low 0.969 | locus YLR357W, strain rsc2, active compounds read low 0.982 | locus YLR370C, strain arc18, active compounds read low 0.98 | locus YLR371W, strain rom2, active compounds read low 0.997 | locus YLR384C, strain iki3, active compounds read low 0.965 | locus YLR418C, strain cdc73, active compounds read low 0.954 | locus YML016C, strain PPZ1, active compounds read low 1.01 | locus YML032C, strain rad52, active compounds read low 0.997 | locus YML120C, strain ndi1, active compounds read low 0.973 | locus YML124C, strain tub3, active compounds read low 1.03 | locus YMR058W, strain fet3, active compounds read low 0.97 | locus YMR078C, strain ctf18, active compounds read low 0.998 | locus YMR125W, strain sto1, active compounds read low 0.963 | locus YMR129W, active compounds read low 0.988 | locus YMR205C, strain PFK2, active compounds read low 0.958 | locus YMR223W, strain ubp8, active compounds read low 0.999 | locus YMR231W, strain pep5, active compounds read low 0.965 | locus YMR307W, strain GAS1, active compounds read low 0.959 | locus YNL067W, strain RPL9B, active compounds read low 1.01 | locus YNL071W, strain lat1, active compounds read low 0.992 | locus YNL183C, strain NPR1, active compounds read low 0.974 | locus YNL209W, strain ssb2, active compounds read low 0.993 | locus YNL233W, strain BNI4, active compounds read low 1.01 | locus YNL248C, strain rpa49, active compounds read low 1.01 | locus YNL250W, strain rad50, active compounds read low 0.975 | locus YNL271C, strain bni1, active compounds read low 1 | locus YNL298W, strain CLA4, active compounds read low 0.989 | locus YNL307C, strain MCK1, active compounds read low 0.998 | locus YNL322C, strain KRE1 (second series), active compounds read low 0.961 | locus YNL322C, strain KRE1, active compounds read low 0.995 | locus YNR049C, strain mso1, active compounds read low 0.982 | locus YNR052C, strain pop2, active compounds read low 1.01 | locus YOL012C, strain htz1 0.869 | locus YOL147C, strain pex11, active compounds read low 0.999 | locus YOR001W, strain rrp6, active compounds read low 0.963 | locus YOR061W, strain CKA2, active compounds read low 1.02 | locus YOR069W, strain VPS5, active compounds read low 1.01 | locus YOR070C, strain gyp1, active compounds read low 0.99 | locus YOR080W, strain dia2, active compounds read low 0.946 | locus YOR083W, strain WHI5, active compounds read low 0.978 | locus YOR106W, strain vam3, active compounds read low 0.927 | locus YOR136W, strain idh2, active compounds read low 0.994 | locus YOR144C, strain elg1, active compounds read low 0.999 | locus YOR184W, strain ser1, active compounds read low 1.01 | locus YOR231W, strain MKK1, active compounds read low 1.03 | locus YOR265W, strain rbl2, active compounds read low 0.982 | locus YOR270C, strain vph1, active compounds read low 0.95 | locus YOR290C, strain snf2, active compounds read low 1 | locus YOR316C, strain cot1, active compounds read low 1 | locus YPL051W, strain arl3, active compounds read low 1.01 | locus YPL078C, strain atp4, active compounds read low 0.934 | locus YPL106C, strain sse1, active compounds read low 0.969 | locus YPL240C, strain hsp82, active compounds read low 0.969 | locus YPL256C, strain CLN2, active compounds read low 1.03 | locus YPR119W, strain clb2, active compounds read low 0.997 | locus YPR141C, strain kar3, active compounds read low 0.99 | locus YPR163C, strain tif3, active compounds read low 0.996 | locus YPR167C, strain met16, active compounds read low 1 | strain wtn01, active compounds read low 0.997
